Screening data (PubChem)
Shown are actives, neighbours in structure and some others; about 21% of the full set was active somewhere.
CHX counter = Cycloheximide Counterscreen for Small Molecule Inhibitors of Shiga Toxin; cell reporter, cycloheximide protein synthesis inhibition counterscreen; max response, %; actives 12% (n = 300,000); AID 2314, 2010; in the data active means max response mostly above about 13%, no sharp cut-off; inactive means mostly below about 14%; further: read at 38.3 µM for the half of the compounds with a filed dose; 0% is about no effect
Shiga toxin inh = A qHTS for Small Molecule Inhibitors of Shiga Toxin | inhibition, % at 38.7 µM | actives 9.2% (n = 290,000) | Vero cells, Shiga toxin protein synthesis inhibition reporter | AID 2315, 2010; in the data active means inhibition mostly above about 28%, no sharp cut-off; inactive means mostly below about 43%; further: 0% is about no effect
Pf growth 96h = Primary qHTS for delayed death inhibitors of the malarial parasite plastid, 96 hour incubation; P. falciparum luciferase reporter growth, 96 h; Potency, µM (top dose mostly 28.7 µM), inactives show at the highest dose activity change, negative = inhibition, actives largely listed as inhibitors; actives 6.9% (n = 320,000); further: potency means the concentration at half of the fitted maximal effect; on the % scale 0 is the no-effect control and ±100 the full control effect
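96 h incubation, 37 C, 5% CO2, of luciferase-reporter P. falciparum-infected RBCs (2% hematocrit, 0.05% parasitemia final) with test compounds; endpoint luminescence.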
HCV inhibitor = qHTS Assay for Inhibitors of Hepatitis C Virus (HCV) | actives 3.4% (n = 340,000) | Potency, µM (series often up to 41.8 µM), inactives show top-dose activity change, negative = inhibition, hits mostly inhibitors | Huh7.5.1 HCVcc-Cre infection, luciferase reporter, 44 h; further: potency means the concentration at half of the fitted maximal effect; on the % scale 0 is the no-effect control and ±100 the full control effect
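Infectious HCVcc-Cre (~0.5 moi) was added to cells just after compound, with cells seeded 4 h earlier at 1,000 per well. Luciferase activity after 44 h culture reported infection; substrate was incubated 15 min at room temperature before reading.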
Pf growth 48h = Primary qHTS for delayed death inhibitors of the malarial parasite plastid, 48 hour incubation. Potency, µM (series often up to 28.7 µM), for inactives: at the highest dose activity change, negative = inhibition, most hits filed as inhibitors. actives 5.9% (n = 310,000). P. falciparum luciferase growth in erythrocytes, 48 h; further: potency means the concentration at half of the fitted maximal effect; on the % scale 0 is the no-effect control and ±100 the full control effect
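Luciferase-expressing parasites in RBCs, 2% Hct / 0.1% parasitemia final; RPMI 1640 + 0.5% Albumax; 37 C, 5% CO2, one generation; luminescence read-out, lower signal = inhibition.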
HCMV inh = qHTS Assay for inhibitors of the human cytomegalovirus (HCMV) | HFF cells, HCMV-luciferase reporter, 72 h; active compounds read low | activity change, negative = inhibition, % at 57.5 µM | actives 4.5% (n = 410,000); in the data active means activity change below about -60%; inconclusive means no clear call, values can overlap the other calls; inactive means above about -39%; further: on the % scale 0 is the no-effect control and ±100 the full control effect
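Two-dose cell screen: HFF monolayers treated with compounds and infected with luciferase-expressing HCMV at 1 PFU/cell, 72 h at 37C, then lysed for luciferase measurement.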
An asterisk follows results filed as active; [ ] = remark or other dose. Unless noted, the call rests on the fitted dose curve; in most records, active means well fitted inhibition curve with a large enough effect; inconclusive means small, poorly fitted or top-dose-only effect, or another doubt; inactive means no such curve, though single readings can be large or run the other way.

Screening COC(=O)c1cc(NC(=O)c2ccc(-c3ccc(Cl)cc3Cl)o2)cc(C(=O)OC)c1 returned HCMV inh -7.
For CCCC(C(=O)Nc1ccncc1)c1ccccc1 (centres undefined) the results were CHX counter -2, Shiga toxin inh -38, Pf growth 96h 2.9µM*, HCV inhibitor 6%, Pf growth 48h inconclusive and HCMV inh -34.
Screening Cc1cccc(C(=O)NCC(=O)N2CCN(c3ccccn3)CC2)c1 returned HCV inhibitor 35% and HCMV inh -104*.
Screening O=C1C2C3CCC(C3)C2C(=O)N1c1ccc(OS(=O)(=O)c2ccccc2)cc1 (centres undefined) returned CHX counter 33*, Shiga toxin inh 78*, Pf growth 96h 2%, HCV inhibitor -27%, Pf growth 48h 70% and HCMV inh -13.
`O=C(NCc1n[nH]c(=S)n1-c1ccccc1Cl)c1ccc(S(=O)(=O)N2CCCCC2)cc1` gave CHX counter 7, Shiga toxin inh 6, Pf growth 96h inconclusive, HCV inhibitor 9%, Pf growth 48h -22% and HCMV inh -34.
Screening O=C(CCN1C(=O)/C(=C/c2ccccc2Cl)SC1=S)N1CCOCC1 returned CHX counter 11, Shiga toxin inh 1, Pf growth 96h inconclusive, HCV inhibitor 5.6µM*, Pf growth 48h 13µM* and HCMV inh -38.
Screening O=C(CN1C(=O)C2CCCCN2c2ccc(C(=O)N3CCCC3)cc21)NCc1ccccc1F (centres undefined) returned HCMV inh -15.
`COc1ccc(/C(N)=N/OC(=O)c2cccs2)cc1` gave CHX counter 41*, Shiga toxin inh 57*, Pf growth 96h 27%, HCV inhibitor 3%, Pf growth 48h 8% and HCMV inh 38.
Screening O=S(=O)(/C=C/c1ccccc1)N1CCOCC1 returned CHX counter -1, Shiga toxin inh -3, Pf growth 96h 40%, HCV inhibitor 5%, Pf growth 48h 6% and HCMV inh 10.
Screening C/C(=N\NC(=S)NCc1ccccc1)c1cccc(Br)c1 returned CHX counter 49*, Shiga toxin inh 68*, Pf growth 96h 0%, HCV inhibitor inconclusive, Pf growth 48h -9% and HCMV inh 78.
Screening Cc1nn(-c2ccccc2)c(C)c1NC(=O)COC(=O)c1cc([N+](=O)[O-])ccc1NCCO returned CHX counter -2, Shiga toxin inh -6, Pf growth 96h 1%, HCV inhibitor 22µM*, Pf growth 48h inconclusive and HCMV inh -21.
`Cc1ccc2cc(CN(CCN3CCCC3)C(=O)Nc3ccc(F)cc3)c(=O)[nH]c2c1C` gave CHX counter -4, Shiga toxin inh -9, Pf growth 96h -11%, HCV inhibitor inconclusive, Pf growth 48h 13µM* and HCMV inh -23.
`Cc1ccc(C(NC(=O)Nc2ccccn2)C(Cl)(Cl)Cl)cc1F` (centres undefined) gave CHX counter -6, Shiga toxin inh 24, Pf growth 96h 13µM*, HCV inhibitor 8%, Pf growth 48h inconclusive and HCMV inh inconclusive.
Screening CCOC(=O)C(=CNc1ccccc1C)C(=O)OCC returned CHX counter 17, Shiga toxin inh -2, Pf growth 96h 17%, HCV inhibitor inconclusive, Pf growth 48h -8% and HCMV inh -23.
For CCOC(=O)[C@H]1[C@H]2COc3ccc(OC)cc3[C@@H]2N2C(=O)CN(Cc3ccco3)C(=O)[C@@]12C the results were Pf growth 96h inconclusive, HCV inhibitor 5%, Pf growth 48h inconclusive and HCMV inh -33.
`CSc1nc(-c2ccco2)nn1C(=O)c1ccc(C)cc1` gave CHX counter -2, Shiga toxin inh 2, Pf growth 96h -1%, HCV inhibitor 3%, Pf growth 48h 8% and HCMV inh 22.
For COc1cc(C2CC(=O)c3c([nH]c(C(=O)OC4CCCCC4)c3C)C2)cc(OC)c1OC (centres undefined) the results were HCMV inh -39.
CCOc1ccc(-c2n[nH]c(C)c2Oc2ccc(OC)cc2)c(O)c1 was read as CHX counter 14, Shiga toxin inh 5, HCV inhibitor 11µM*, Pf growth 48h 13µM* and HCMV inh -18.
COc1ccc(-c2nc3ccc(C)cn3c2Nc2ccc3c(c2)OCO3)cc1 was read as HCMV inh -106*.
CCOC(=O)c1cc(-c2ccccc2)sc1NC(=O)C(C)OC(=O)c1cccnc1Cl (centres undefined) was read as CHX counter -3, Shiga toxin inh -15, Pf growth 96h 9.3µM*, HCV inhibitor 4%, Pf growth 48h -4% and HCMV inh -5.
Screening C/C(=N\NC(=O)c1ccccc1)c1c(O)n(Cc2ccccc2)c(=O)[nH]c1=O returned CHX counter 52*, Shiga toxin inh 101*, Pf growth 96h 18%, HCV inhibitor -14%, Pf growth 48h 34% and HCMV inh 14.
For O=C(Nc1ccc2nn(-c3ccccc3)nc2c1)c1ccc2c(c1)OCO2 the results were CHX counter -1, Shiga toxin inh -12, Pf growth 96h 54%, HCV inhibitor inconclusive, Pf growth 48h -20% and HCMV inh -24.
COc1ccc(-c2cn3nc(N4CCCC(C(=O)Nc5cccc(Cl)c5C)C4)sc3n2)cc1 (centres undefined) was read as HCMV inh 0.
For COc1ccc(Cl)cc1NC(=O)COC(=O)CCNS(=O)(=O)c1cccs1 the results were Pf growth 96h 33%, HCV inhibitor -20%, Pf growth 48h 1% and HCMV inh -21.
Screening CCN(CC(=O)NCc1ccc(F)cc1)C(=O)c1cccnc1SC returned CHX counter -7, Shiga toxin inh -5, Pf growth 96h 16%, HCV inhibitor 28%, Pf growth 48h -12% and HCMV inh -9.
For Cn1cc(CN2CCCCC2C(=O)Nc2ccc(-n3cccn3)cc2)cn1 (centres undefined) the results were CHX counter 1, Shiga toxin inh -9, Pf growth 96h 52%, HCV inhibitor -11%, Pf growth 48h 19% and HCMV inh -5.
For O=C(NNc1nc2cc3c(cc2s1)OCO3)c1cccc(F)c1 the results were CHX counter 61*, Shiga toxin inh active, Pf growth 96h inconclusive, HCV inhibitor 5%, Pf growth 48h 58% and HCMV inh 3.
Screening C#CCNC(=O)c1ccc(OCc2ccccc2)cc1Cl returned CHX counter 19, Shiga toxin inh 58*, Pf growth 96h 149%, HCV inhibitor 0%, Pf growth 48h 55% and HCMV inh -23.
For c1ccc(Oc2nc(NCc3ccco3)nc(NCc3ccco3)n2)cc1 the results were CHX counter 4, Shiga toxin inh 16, Pf growth 96h inconclusive, HCV inhibitor -5%, Pf growth 48h inconclusive and HCMV inh 11.
CCOC(=O)c1c(-c2ccccc2)oc2ccc(NS(=O)(=O)c3ccc(OC)cc3)cc12 was read as HCMV inh -25.
